Bioassay records as filed in PubChem.
HT1080 IDH1KD tx – qHTS for induction of synthetic lethality in tumor cells producing 2HG: qHTS for the HT-1080-IDH1KD cell line; Potency, µM (titrated, usually from 46.1 µM), for the others: at the highest dose activity, negative = toxicity, hits mostly cytotoxic; AID 686971, 2013; actives 2% (n = 360,000); HT-1080 IDH1 knockdown viability, ATP luminescence, 48 h;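 also: potency is read from the fitted curve at half-maximal effect; 0% = DMSO wells and -100% = cell-free medium wells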
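After a 2 h attachment period, IDH1KD HT-1080 cells took pin-transferred compound for 48 h at 37 °C; ATP-based luminescence after 10 min room-temperature reagent incubation reported viability.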
IL1B secr inh – qHTS for Inhibitors of Inflammasome Signaling: IL-1-beta AlphaLISA Primary Screen. THP-1 LPS/ATP IL-1B secretion, AlphaLISA, 16 h; active compounds read low. actives 4.7% (n = 360,000). AID 743279, 2014. activity change, % at 57.5 µM; in the data active = activity change below about -50%; inconclusive = mostly about -30% to -49%
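Secreted IL-1B measured by AlphaLISA bead assay after 16 h compound exposure of THP-1 cells; compounds (final up to 57.5 uM) added 1 h before LPS (250 ng/mL) and ATP (1.25 mM) stimulation; lower signal means less secretion.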
HT1080-NT tox – qHTS for induction of synthetic lethality in tumor cells producing 2HG: qHTS for the HT-1080-NT fibrosarcoma cell line. HT-1080-NT fibrosarcoma viability, CellTiter-Glo ATP luminescence, 48 h. Potency, µM (series often up to 46.1 µM), for inactives: at the top dose activity, negative = less viability, hits mostly cytotoxic. actives 1.6% (n = 360,000);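 also: NT is the 2HG producing partner of a matched IDH1 knockdown line; potency is read from the fitted curve at half-maximal effect; 0% = DMSO-treated cells and -100% = media-only wells without cells; nearly all actives have a fitted effect of over 55% in size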
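Luminescent CellTiter-Glo readout after 48 hours of compound exposure at 37 degrees C defined viability of HT-1080-NT cells. Activity was normalized to DMSO wells and cell-free media wells; concentration-response curves were fitted and assigned curve classes.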
TDP1 cell noCPT – qHTS for Inhibitors of human tyrosyl-DNA phosphodiesterase 1 (TDP1): qHTS in cells in absence of CPT; DT40 Tdp1-/- hTDP1 cells, no CPT, ATP luminescence, 48 h; actives 15% (n = 420,000); Potency, µM (highest dose often 46.2 µM), inactives show top-dose activity change, negative = growth inhibition, most hits filed as inhibitors; also: potency is read from the fitted curve at half-maximal effect; nearly all actives have a fitted effect of over 55% in size
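Chicken DT40 Tdp1-/- cells stably complemented with human TDP1 were seeded at 400 cells/well with DMSO in place of 20 nM camptothecin. After compound pinning, cells grew at least 48 hr at 37 °C; viability read by CellTiter-Glo luminescence.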
DT40 TDP1 CPT – qHTS for Inhibitors of human tyrosyl-DNA phosphodiesterase 1 (TDP1): qHTS in cells in presence of CPT; Potency, µM (top dose mostly 46.2 µM), for the others: top-dose activity change, negative = growth inhibition, usual class: inhibitors; actives 12% (n = 420,000); chicken DT40 Tdp1-/-;hTDP1 cells + 20 nM CPT, ATP luminescence, 48 h; also: potency is read from the fitted curve at half-maximal effect; nearly all actives have a fitted effect of over 55% in size
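Cell growth measured by CellTiter-Glo luminescence after a minimum 48 h, 37 C compound exposure with 20 nM CPT in Tdp1-knockout DT40 cells stably expressing hTDP1, seeded 400/well; qHTS titration format.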
uPA surface inh – qHTS for Inhibitors of Cell Surface uPA Generation | cell surface uPA generation assay, qHTS | Potency, µM (series often up to 38.3 µM), for the others: at the top dose activity change, negative = inhibition, hits mostly inhibitors | actives 0.31% (n = 330,000) | AID 540303, 2011; active = well fitted inhibition curve with a large enough effect; inconclusive = small, poorly fitted or top-dose-only effect; inactive = no such curve, though single readings can be large or run the other way; tested in mouse RAW 264.7 cells; also: potency is read from the fitted curve at half-maximal effect; nearly all actives have a fitted effect of over 55% in size
* = called active by the depositor; ? = inconclusive; / = not tested or not shown. Compounds with a hit are over-represented: about 19% of the library has one in this group of screens. Unless noted, calls follow the shape of the dose curve; as a rule, active = well fitted curve in the direction sought with a large enough effect; inconclusive = small, poorly fitted or top-dose-only effect, or another doubt; inactive = no such curve, though single readings can be large; an effect the other way counts as inactive or inconclusive. Unless noted, % is scaled to controls: 0 for no effect and ±100 for the full control effect.

SMILES | HT1080 IDH1KD tx | IL1B secr inh | HT1080-NT tox | TDP1 cell noCPT | DT40 TDP1 CPT | uPA surface inh
CC(Oc1ccc(F)cc1)C(=O)Nc1cc(S(=O)(=O)N2CCCCC2)ccc1N1CCN(C)CC1 (configuration not stated) | -15% | ? | -10% | ? | 23µM* | -3%
COc1ccc([N+](=O)[O-])cc1NC(=O)C(C)OC(=O)CSC(C)C(=O)Nc1cc(C)on1 (configuration not stated) | 0% | 8 | 1% | -8% | 0% | 5%
c1ccc(-c2nc3nonc3nc2-c2ccccc2)cc1 | ? | 23 | -27% | 13µM* | 21µM* | -12%
O=C(NCC1CCCCC1)c1cc2ccccc2cc1O | ? | -88* | ? | ? | 21µM* | 1%
C=CC[C@H](CC(=O)N[C@H](CO)Cc1ccccc1)C(=O)N[C@@H](COC(=O)[C@H](CC=C)CC(=O)OC(C)(C)C)Cc1c[nH]c2ccccc12 | ? | -16 | ? | 23µM* | 21µM* | ?
CCOCCCNC(=O)c1cc(=O)[nH]c2ccc(S(=O)(=O)N3CCCC3)cc12 | / | / | / | 1% | 2% | /
CCOC(=O)N1C2=NC(C(=O)OC)=C(C(=O)OC)[C@@H]3N(Cc4ccccc4)c4ccccc4[C@]23C[C@H]1C(=O)OC | 9% | 18 | 6% | ? | 18µM* | ?
CN1CCN(CCOc2ccc(Cc3ccccc3)cc2)CC1 | ? | -13 | -27% | 4.6µM* | ? | -5%
COc1ccc(C(C)=O)cc1CSc1nnc(Nc2ccccc2)s1 | ? | -28 | ? | 16µM* | ? | 1%
COC(=O)Cc1c(C)c2ccc(OC3CCCCC3=O)cc2oc1=O (configuration not stated) | -2% | 45 | 2% | -3% | -25% | -1%
CCOC(=O)COc1cc(Br)c(/C=N/Nc2ccccc2)cc1OC | ? | -93* | ? | -14% | -11% | 6%
COc1ccc(CN2CCC[C@]3(N[C@H](c4ccc(C(F)(F)F)cc4)[C@@H]4C(=O)N(C)C(=O)[C@@H]43)C2=O)cc1 | -7% | 31 | -17% | ? | 23µM* | /
CCOC(=O)c1c(Nc2ccc(C)c(C)c2)nnc(-c2ccccc2)c1-c1ccccc1 | / | / | / | 16µM* | ? | /
Cc1ccc(C)c(NS(=O)(=O)c2cc3c(cc2C)n(C)c(=O)c(=O)n3C)c1 | / | / | / | ? | -9% | /
CCCCN(C)C(=O)C1CCCN(c2ncnc3onc(-c4ccc(F)cc4)c23)C1 (configuration not stated) | / | / | / | 23µM* | 15µM* | /
O=C(NCc1ccco1)C(c1cccs1)N(Cc1ccccc1)C(=O)Cn1nnc2ccccc21 (configuration not stated) | 12% | -7 | 8% | ? | ? | -3%
O=C(NCC(=O)N1CCN(c2ccccc2)CC1)c1ccc(Br)o1 | 4% | -2 | 6% | -24% | 2% | -1%
COc1ccc(NC(=O)Cn2cnc3ccc(S(=O)(=O)N4CCC(C)CC4)cc3c2=O)cc1Cl | / | / | / | 4.1µM* | 7.3µM* | /
